Only some compounds are listed: those with a hit (about 12% of all), similar ones and a draw of the others.
USP17 inh = inhibitors of human USP17 deubiquitinase | Ubiquitin carboxyl-terminal hydrolase 17-like protein 5 (Homo sapiens), A8MUK1 | purified USP17, Ub-rhodamine cleavage fluorescence, 3 h | inhibition, % at 50 µM | 6.5% of 47,000 active
Target sequence (A8MUK1 whole entry, looked up): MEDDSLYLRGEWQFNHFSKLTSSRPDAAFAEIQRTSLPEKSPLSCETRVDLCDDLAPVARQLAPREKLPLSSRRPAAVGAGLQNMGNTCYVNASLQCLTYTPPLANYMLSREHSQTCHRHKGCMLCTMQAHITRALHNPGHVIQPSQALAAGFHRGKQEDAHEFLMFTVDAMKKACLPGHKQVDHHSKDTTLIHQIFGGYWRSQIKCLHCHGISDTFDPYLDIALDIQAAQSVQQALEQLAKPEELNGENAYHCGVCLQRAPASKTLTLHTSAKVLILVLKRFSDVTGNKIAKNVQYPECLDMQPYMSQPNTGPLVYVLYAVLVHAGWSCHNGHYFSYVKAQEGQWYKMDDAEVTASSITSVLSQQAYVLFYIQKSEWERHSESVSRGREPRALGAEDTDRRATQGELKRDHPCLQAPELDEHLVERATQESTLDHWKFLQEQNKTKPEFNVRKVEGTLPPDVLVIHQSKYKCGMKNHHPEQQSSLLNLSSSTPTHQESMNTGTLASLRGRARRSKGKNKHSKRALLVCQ
OTUD3 inh = inhibitors of human OTUD3 deubiquitinase. OTU domain-containing protein 3 (Homo sapiens), Q5T2D3. 0.7% of 47,000 active. purified OTUD3, Ub-rhodamine fluorescence, 2 h. inhibition, % at 25 µM
USP30 inh = inhibitors of human USP30 deubiquitinase | Ubiquitin carboxyl-terminal hydrolase 30 (Homo sapiens), Q70CQ3 | purified USP30, Ub-rhodamine cleavage fluorescence | inhibition, % at 25 µM | 5.3% of 47,000 active
USP28 inh = inhibitors of human USP28 deubiquitinase; Ubiquitin carboxyl-terminal hydrolase 28 (Homo sapiens), Q96RU2; purified USP28, Ub-rhodamine cleavage fluorescence, 30 min; inhibition, % at 25 µM; 3% of 47,000 active
Numbers stand for hits; i = inactive. Rule as the data show it: active = inhibition above about 30%; inactive = the rest.

SMILES | USP17 inh | OTUD3 inh | USP30 inh | USP28 inh
CCOC(=O)C1CCN(C(=O)COc2ccc3c(=O)c(Oc4ccc(F)cc4)c(C)oc3c2)CC1 | i | i | 30.2 | i
CCc1nc(SCC(=O)c2ccc(Br)cc2)c2oc3ccccc3c2n1 | i | i | i | i
O=C(NCc1ccco1)c1nnn(Cc2ccccc2Cl)c1-n1cccc1 | 33 | i | i | i
O=C(NCc1ccccn1)c1cn(-c2cccc(Cl)c2)nn1 | 32.7 | i | i | i
Cc1ccc(C(=O)[C@H]2C(c3ccccc3OCC#N)=NO[C@]23C(=O)Nc2ccccc23)cc1 | 42 | i | i | i
CC(C)CC(=O)N1CC[C@@H]2CN(Cc3ccncc3)S(=O)(=O)[C@@H]2CC1 | i | i | i | i
COCCNC(=O)C1CCN(S(=O)(=O)c2ccc3c(c2)CCCC3)CC1 | i | i | i | i
Cc1csc(-c2cn(CC(=O)Nc3ccc(C)c(F)c3)cn2)n1 | i | i | i | i
CCOC(=O)N1CCc2c(sc(NC(=O)c3ccc(S(C)(=O)=O)cc3)c2C(N)=O)C1 | i | i | i | i
CNC(=O)Cn1cnc2c(c(C)c(C)n2-c2ccc(Cl)cc2)c1=O | 49.9 | i | i | i
O=C(O)c1ccc(Cn2cnc3ccccc3c2=O)o1 | i | i | i | i
O=C(CSc1nc2ccncc2[nH]1)Nc1ccc(Br)cc1F | 61 | i | i | i
O=C1CN(C(=O)COc2ccc(Cl)cc2)C(c2ccccc2)c2cc(Cl)ccc2N1 (centres undefined) | i | i | i | i
CC1Cc2ccccc2N1C(=O)Cc1csc(NC(=O)c2ccc(=O)[nH]c2)n1 (centres undefined) | i | i | i | i
COc1ccc(C(CNC(=O)c2cc(-c3ccc(C)c(C)c3)on2)N2CCOCC2)cc1 (centres undefined) | i | i | 35 | i
CCOc1ccc(CC(=O)N(C)c2nc3c(s2)CCc2occc2-3)cc1 | i | i | i | i
Cn1cc2nc(SCC(=O)NCc3ccccc3Cl)n(CC3CC3)c(=O)c2n1 | i | i | 32 | i
O=C(O)c1ccc(Cl)c(S(=O)(=O)NC(Cc2ccc(O)cc2)C(=O)O)c1 (centres undefined) | i | i | i | i
O=C(/C=C/c1cccc([N+](=O)[O-])c1)Nc1nc2n(n1)C(c1ccccc1)CC(=O)N2 (centres undefined) | i | i | 37.6 | i
O=C(Nc1ccccc1)Nc1ccc2ncccc2c1 | i | i | i | i
Cc1cccc(-c2nn(-c3ccccc3)c3c2c(C)cc(=O)n3CC(=O)N2CCOCC2)c1 | i | i | i | i
CN(C)c1ccc(-c2noc(C(=O)NCc3ccccn3)n2)cc1 | 45 | i | i | i
Cc1ccc(NC(=O)c2cc(-c3ccccc3)c(N3CCOCC3)s2)cc1 | i | i | i | i
COc1ccc(Cl)c2sc(N3CCN(C(=O)c4ccn(C)n4)CC3)nc12 | 47.1 | i | i | i
CN(C)CCc1cc2c(c3c1ccc1ccccc13)OCO2 | i | i | 31 | 75
SMILES | USP17 inh | OTUD3 inh | USP30 inh | USP28 inh
CSc1ccc(CNC(=O)CC2CCN(S(=O)(=O)c3ccc(C)cc3)CC2)cc1 | i | i | 50 | 30
Cc1ccc(-c2nn(-c3ccc(F)cc3)c3c2cnc2cc4c(cc23)OCCO4)cc1 | i | i | i | i
O=C(Nc1cccc2ccccc12)C1CCCN(S(=O)(=O)Cc2ccccc2)C1 (centres undefined) | 73 | i | i | i
CC(C)(C)c1cc(NC(=O)C2CCCO2)no1 (centres undefined) | i | i | i | i
COc1ccc2c(c1)c1ncn(CCC3=CCCCC3)c(=O)c1n2C | i | i | 31.2 | 47.4
Cc1c(Cl)cccc1NC(=O)c1ccc(N2CCCC2)nn1 | 56 | i | 61 | i
Cc1cc(C)c(NC(=O)Cn2c(=O)n(CCC(=O)NCc3ccc4c(c3)OCO4)c(=O)c3sccc32)c(C)c1 | 75 | 34 | i | 49
COc1ccccc1NC(=O)Cn1cc(C(=O)c2ccc(C)cc2)c(=O)c2ccccc21 | 62 | i | i | i
Cc1ccc(-c2ncc(C(=O)NCc3cccc(C)c3)c(-c3ccncc3)n2)cc1 | i | i | i | i
CCOC(=O)C1(Cc2cc(-c3cccc(C)c3)no2)CCN(Cc2ccc(O)cc2)CC1 | i | i | i | i
CN(C)C(=O)CN1[C@H]2CCN(C(=O)C3CCC3)CC[C@@H]2Oc2ccccc2S1(=O)=O | i | i | i | i
COc1cccc(-c2noc(Cn3cnc4c(nnn4Cc4ccc(F)cc4)c3=O)n2)c1 | i | i | i | i
COc1ccc(NS(=O)(=O)/C=C/c2ccc(OC)c(OC)c2)cc1 | i | i | i | i
Cc1cccc(CSc2nc3nc4c(cn3n2)C(=O)CC(C)(C)C4)c1 | i | i | 35 | i
COc1ccc(NC(=O)c2cnc(N3CCCCC3)nc2C)cc1OC | i | i | i | 44.3
O=C(O)c1cccc2oc(-c3cccc4oc(-c5ccccc5O)nc34)nc12 | 46 | i | i | i
COc1ccc(OC)c(-c2cn3ccn(-c4ccc(F)c(Cl)c4)c(=O)c3n2)c1 | 39 | i | i | i
COc1cc(O)c2c(=O)oc3c(O)c(OC)cc(C)c3c2c1 | i | i | i | i
Cc1nc2nc(C(c3ccccc3)c3ccccc3)[nH]n2c(=O)c1Cc1ccccc1 | 45.0 | i | i | i
CC(=O)CSc1nnc(-c2cnn(-c3ccccc3)c2N)o1 | i | i | i | i
COc1cc(NC(=O)COC(=O)C2(c3ccccc3F)CCCC2)cc(OC)c1 | i | i | 41.4 | i
COc1cccc(Cn2nc(C(=O)O)c3ccccc3c2=O)c1 | i | i | i | 38.3
Cn1c(SCC(=O)Nc2ccc3c(c2)OCCO3)nnc1C(F)(F)F | i | i | i | i
COc1cc2c(oc(=O)c3cc(C)cc(OC)c32)c2c([C@@H]3OC(C)[C@@H](O)[C@@](C)(O)C3O)ccc(O)c12 (some centres undefined) | 79 | i | i | i
COc1ccc(-n2c(N(C)C)nc3cc(C(=O)NC4CC4)sc32)cc1 | i | i | i | 42
SMILES | USP17 inh | OTUD3 inh | USP30 inh | USP28 inh
Cc1ccccc1NC(=O)CSc1nccn(-c2ccc(F)c(F)c2)c1=O | i | i | i | i
COc1ccc(-c2ccc(NS(=O)(=O)c3ccc(F)cc3)cc2)nn1 | i | i | i | i
Cc1ccc(S(=O)(=O)c2cnc3ccc(F)cc3c2N2CCCC2)cc1 | i | i | 36.8 | i
Cn1c(N)c(C(=O)CSc2nnc(Cn3cnc4ccccc43)n2-c2ccccc2Cl)c(=O)n(C)c1=O | i | i | 39 | i
COc1ccc2c(c1)CCc1c-2n[nH]c1C(=O)N1CCC(C(N)=O)CC1 | i | i | 30 | i
COc1ccc2[nH]c3c(c2c1)CCN1C(=O)N(c2ccccc2C(=O)NCc2ccccc2)C(=O)[C@]31C | 61.0 | i | i | i
O=C(C1CCC1)N1CCC(c2nc3c(nnn3Cc3ccccc3Cl)c(=O)[nH]2)CC1 | i | i | 32 | i
